According to PMC7819943, “Rice protein-binding microarrays: a tool to detect cis-acting elements near promoter regions in rice”:
Whole data set: some 35,000 sequences, median “fluorescence intensity (a.u.)” near 10,000, cut for the highest 2% near 52,000. The full list was thinned out, with the highest values kept by preference.

The sequences below were run against T1, OsWOX13 (Oryza sativa, UniProt Q5QMM3 1-267) (assay: protein-binding microarray (RPBM); PBS, 2% BSA, 51.3 ng/ul salmon testes DNA, 50 uM zinc acetate, 200 nM TF, 25 C, 1 h; high values mean tight binding). Details: protein: recombinant; tags: N-terminal polyhistidine and DsRed monomer fusion (pET32a); label: CyDye5-dUTP incorporated in the synthesized complementary strand; 3' TTTTT single-stranded linker to array surface; dsDNA, one strand shown.
T1 sequence: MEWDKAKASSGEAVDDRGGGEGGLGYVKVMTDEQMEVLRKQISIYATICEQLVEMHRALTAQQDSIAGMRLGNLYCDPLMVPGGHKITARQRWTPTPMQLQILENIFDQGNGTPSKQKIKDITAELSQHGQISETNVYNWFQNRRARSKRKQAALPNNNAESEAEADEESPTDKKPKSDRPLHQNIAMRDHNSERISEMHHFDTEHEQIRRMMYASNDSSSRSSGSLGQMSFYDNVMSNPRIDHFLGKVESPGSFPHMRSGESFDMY
Method in brief: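 Per-feature fluorescence intensity (arbitrary units), read on an Axon 4000B scanner, is the binding signal. Transcription factors carrying an N-terminal polyhistidine tag and DsRed fusion were expressed in E. coli BL21-CodonPlus and purified on Ni–NTA. A custom Agilent array, made double-stranded by primer extension with Cy5-dUTP and blocked with 2% BSA, was incubated with 200 nM protein in PBS, 2% BSA, salmon testes DNA and 50 µM zinc acetate at 25 °C for 1 h and then washed.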

Point of comparison: “AGTTTCATTAAATTTAATATTAAACATATTTTGATAATATCGGAGTCACCTAGTGCAG”, binding signal 5680 fluorescence intensity (a.u.). Against it:
- CATGGACAACAATCATTGCCTGTTACGCGCAAAGTTCTCGCGGAGTCACCTAGTGCAG — higher, 8490 fluorescence intensity (a.u.)
- AGTATAATGACTGTTAGATCTCCATAAAACTGGCCACAAACGGAGTCACCTAGTGCAG — lower, 3510 fluorescence intensity (a.u.)
- GCGATTAAATGTACAGTAAATAGGGATGAACAATATACGACGGAGTCACCTAGTGCAG — lower, 3570 fluorescence intensity (a.u.)
- AATCTTGGCAAATTTCCTTAATTTGAACCTACGTGTTAAACGGAGTCACCTAGTGCAG — lower, 5550 fluorescence intensity (a.u.)
- TTAATTGATTAATTTCCTTAACCAAATCTTGGCGACTTGACGGAGTCACCTAGTGCAG — higher, 61200 fluorescence intensity (a.u.)
- GAATAATTATTACACAATGCTAATTAATTTCACAATATTGCGGAGTCACCTAGTGCAG — higher, 38800 fluorescence intensity (a.u.)
- CCTTAATTGTGGGGCTGACTGCTATTTTCTATATCATGTGCGGAGTCACCTAGTGCAG — higher, 56000 fluorescence intensity (a.u.)
- CTATCTCATTGCTTAATTGGTCATATAATTGGGCTGAGTGCGGAGTCACCTAGTGCAG — higher, 16900 fluorescence intensity (a.u.)
- AGCAATGCAACGATTATTAATTTAATTTGCACATGTATTGCGGAGTCACCTAGTGCAG — higher, 5900 fluorescence intensity (a.u.)
- TAATATTTAATTTCTATCAACATCTGACTACTTAATATTGCGGAGTCACCTAGTGCAG — higher, 7790 fluorescence intensity (a.u.)
- TCTTAATAATTATTTCTTAATTAATTCTGTGCTAATTGTGCGGAGTCACCTAGTGCAG — higher, 54300 fluorescence intensity (a.u.)
- CATGGTGAATTGGTGATTTTATAATGATGCTAAGCTTTGACGGAGTCACCTAGTGCAG — lower, 4860 fluorescence intensity (a.u.)
- TGCATTGATTTGGTATAATTGACCATGCTTTGCGATGCAACGGAGTCACCTAGTGCAG — higher, 57700 fluorescence intensity (a.u.)
- ATAATATTTAATATTTAATTAATTATGTGCTAATAAATCGCGGAGTCACCTAGTGCAG — higher, 14300 fluorescence intensity (a.u.)
- ATCCTTATTAATTTAATTTAACAAAGTCAACTTGATTTCCCGGAGTCACCTAGTGCAG — higher, 23100 fluorescence intensity (a.u.)
- AGCGATTAGTAAGTGGATTGGATCTAACTAAGCTTGCTACCGGAGTCACCTAGTGCAG — higher, 9310 fluorescence intensity (a.u.)
- CCTGCACAATCACTGGCTGATGCATCTGCAATGTCACCAACGGAGTCACCTAGTGCAG — lower, 4350 fluorescence intensity (a.u.)
- TGGATTTGTATGTCTTAATTGAAGTTAGGCTATAAATTTGCGGAGTCACCTAGTGCAG — higher, 10300 fluorescence intensity (a.u.)
- ATATTTAATTTGATACTACCTATAAACCGCACAAGCTGCACGGAGTCACCTAGTGCAG — higher, 16800 fluorescence intensity (a.u.)
- GTGATGAGTGATGACCCGGAGAATGAGAGAGGCGACTGTGCGGAGTCACCTAGTGCAG — lower, 3800 fluorescence intensity (a.u.)
- AGTTATAATGGAATTAATTATAATTATAGTATAGTTAGATCGGAGTCACCTAGTGCAG — higher, 28600 fluorescence intensity (a.u.)
- ATATGATCGTATAATTAAATGAGATCATGATTAAGTGGAGCGGAGTCACCTAGTGCAG — higher, 16400 fluorescence intensity (a.u.)
- TAATCATGTTAAATTGATGTTATTAGATTTATCATTAAACCGGAGTCACCTAGTGCAG — higher, 14900 fluorescence intensity (a.u.)
- TAAATTAATTAATTAGGTATAAATGTAATTAAGCACATCGCGGAGTCACCTAGTGCAG — higher, 55000 fluorescence intensity (a.u.)
- GAGTGGTAAATAATTAATTATTACATATTTGTATAAATCGCGGAGTCACCTAGTGCAG — higher, 22800 fluorescence intensity (a.u.)
- CTCCTAATTTAGTCACTTATGGAGCTCTGATAGCTGGATGCGGAGTCACCTAGTGCAG — higher, 14200 fluorescence intensity (a.u.)
- GTTAATTAGATCATGATAAAGATTAATGTATAGATCGAGGCGGAGTCACCTAGTGCAG — higher, 62000 fluorescence intensity (a.u.)
- TAATGTGTGTGTATAATTAATTAAGCAGTGAAGTGAATCGCGGAGTCACCTAGTGCAG — lower, 5650 fluorescence intensity (a.u.)
- CATAATTAAAATACTTAAAATATGTGCTCGTAATTATTTACGGAGTCACCTAGTGCAG — higher, 6000 fluorescence intensity (a.u.)
- GGATTAAATTATCAAATAGATTTGGCTGCCATGATGGCACCGGAGTCACCTAGTGCAG — higher, 42600 fluorescence intensity (a.u.)
- CATTTGCTGGATGTGCTCCTTACTTAATATTTATGCATGGCGGAGTCACCTAGTGCAG — higher, 52600 fluorescence intensity (a.u.)
- ATGATAGATTAAATCAAATTATCATGTTATGGGTATAGCCCGGAGTCACCTAGTGCAG — higher, 53200 fluorescence intensity (a.u.)
- GGGGATGGAAGGGTGATTGAGAGTAAGAATTGGAGGTGATCGGAGTCACCTAGTGCAG — higher, 30000 fluorescence intensity (a.u.)
- TAGAATTGATGATACTAGCTATAACTTCCGAGTGAGCACACGGAGTCACCTAGTGCAG — higher, 16900 fluorescence intensity (a.u.)
- CCATCTGCTGATAGATTTTCTATTGCCAAATCTTACACCTCGGAGTCACCTAGTGCAG — higher, 5710 fluorescence intensity (a.u.)
- CTTCAATAATTAATTTATATTGTACTAATATGTTTGTAAACGGAGTCACCTAGTGCAG — higher, 17900 fluorescence intensity (a.u.)
- AATTACTGTCATGATTTGAATTTGCAATCATTTCCTGTACCGGAGTCACCTAGTGCAG — higher, 18800 fluorescence intensity (a.u.)
- TCCTTGCTAACAAATCAACCAATTTGTCCATTCCCTATGTCGGAGTCACCTAGTGCAG — lower, 3440 fluorescence intensity (a.u.)
- AGAAATTGATTCGTCGAGGATATTGATCTATTAGTAAATGCGGAGTCACCTAGTGCAG — higher, 36700 fluorescence intensity (a.u.)
- AAATAAATTTGAACTAAAATGAAAATTTGAAGGTATAGCACGGAGTCACCTAGTGCAG — higher, 12600 fluorescence intensity (a.u.)
- AAGCTTCCTTTGATTGATCCGACTCCACCAAGAACACGATCGGAGTCACCTAGTGCAG — higher, 22000 fluorescence intensity (a.u.)
- TGTAACTCTCGTATGTAATTGAGTAAAACATGTTGGTGCTCGGAGTCACCTAGTGCAG — lower, 4540 fluorescence intensity (a.u.)
- TTTTAGATTGGGTTATTTATAAGGCTAAGTTTTAATTTAACGGAGTCACCTAGTGCAG — lower, 4150 fluorescence intensity (a.u.)
- TTGTATGAATGAGCTATTAGATTGGCTATAGATGAATTGGCGGAGTCACCTAGTGCAG — higher, 8950 fluorescence intensity (a.u.)
- TATATAATTTATTTAATTGGATTTACCAGTTTAAGGGGTTCGGAGTCACCTAGTGCAG — higher, 54300 fluorescence intensity (a.u.)
- TTATTTAATTTAGAAAATTGGAGTTACCAGTTGTTCAGTTCGGAGTCACCTAGTGCAG — higher, 19500 fluorescence intensity (a.u.)
